According to PubChem BioAssay (NCATS):
Records with an inconclusive call do not appear. Where a call stands in place of a potency, no number is given. Active and inactive are the calls of the source. Calls come from the whole dose curve; as a rule, active = well fitted curve in the direction sought with a large enough effect; inconclusive = small, poorly fitted or top-dose-only effect, or another doubt; inactive = no such curve, though single readings can be large; an effect the other way counts as inactive or inconclusive.

Tested on: not listed separately
Experiment: Confirmation and Secondary Assay for Modulators of Hemoglobin Beta Chain Splicing at IVS2 705 locus (AID 930);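 note: HeLa cells stably expressing the EGFP-705 splicing reporter; GFP fluorescence per well restored by corrected splicing of the IVS2-705 intron in EGFP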
Conditions: HeLa EGFP-705 splicing reporter, GFP fluorescence, 48 h; series mostly up to 46.1 µM
In short: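 Splice-correction reporter: EGFP cDNA split by beta-globin intron 2 bearing the 705 mutation, stably in HeLa. Compound incubation 2 days, 37C; fluorescent objects 5-250 µm summed per well.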

| SMILES | outcome |
| --- | --- |
| N.N.O=C(O)C1(C(=O)O)CCC1.[Pt] | inactive |
| O=C1CN(/N=C/c2ccc([N+](=O)[O-])o2)C(=O)N1 | inactive |
| CC(C)NCC(O)COc1cccc2ccccc12 (stereo unspecified) | inactive |
| O=C(O)c1cc(O)c(O)c(O)c1 | inactive |
| O=C(O)c1cc(=O)c2c(Cl)cc(Cl)cc2[nH]1 | inactive |
| S=c1[nH]c2ccccc2s1 | inactive |
| COc1cc(CNC(=O)CCCC/C=C/C(C)C)ccc1O | inactive |

Biological target: Muscarinic acetylcholine receptor M1 (Rattus norvegicus) (UniProt P08482)
Experiment: qHTS Assay for Antagonists of Acetylcholine Muscarinic M1 Receptor: Kinetic Measurement of Intracellular Calcium Response (AID 943);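 note: Fluo-4 calcium signal as peak divided by basal fluorescence over 4 min; nearly all actives have a fitted effect of over 75% in size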
Conditions: M1-expressing cells, kinetic intracellular calcium fluorescence; series mostly up to 35.3 µM
In short: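 Antagonism is measured as inhibition of the carbachol-evoked calcium rise in CHO cells transfected with rat M1. Cells are dye-loaded, exposed to compound for 10 min, then stimulated with 100 nM carbachol (EC80).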

Chain of Muscarinic acetylcholine receptor M1 (Rattus norvegicus) (P08482 whole entry, looked up): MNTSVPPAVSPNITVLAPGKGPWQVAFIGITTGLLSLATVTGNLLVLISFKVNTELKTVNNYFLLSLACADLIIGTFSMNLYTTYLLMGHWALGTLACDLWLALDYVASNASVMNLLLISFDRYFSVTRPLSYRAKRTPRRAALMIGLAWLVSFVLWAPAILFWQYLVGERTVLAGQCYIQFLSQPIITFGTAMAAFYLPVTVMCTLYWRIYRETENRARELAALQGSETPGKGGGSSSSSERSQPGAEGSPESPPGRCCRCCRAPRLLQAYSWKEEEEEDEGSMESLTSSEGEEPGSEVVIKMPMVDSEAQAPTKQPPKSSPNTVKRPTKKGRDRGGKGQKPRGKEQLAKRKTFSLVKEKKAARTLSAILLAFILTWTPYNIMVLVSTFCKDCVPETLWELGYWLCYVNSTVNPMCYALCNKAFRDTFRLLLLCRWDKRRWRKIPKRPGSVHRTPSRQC

| SMILES | Potency |
| --- | --- |
| O=c1[nH]c2cc([N+](=O)[O-])c([N+](=O)[O-])cc2[nH]c1=O | inactive |
| N.N.O=C(O)C1(C(=O)O)CCC1.[Pt] | inactive |
| c1cnc2c(c1)ccc1cccnc12 | inactive |
| Cn1cc(C2=C(c3ccc(Cl)cc3Cl)C(=O)NC2=O)c2ccccc21 | inactive |

Biological target: Muscarinic acetylcholine receptor M1 (Rattus norvegicus) (UniProt P08482)
Experiment: qHTS Assay for Antagonists of Acetylcholine Muscarinic M1 Receptor: Measurement of IP-One Response (AID 944); note: nearly all actives have a fitted effect of over 75% in size
Conditions: CHO-M1 cells, IP-One HTRF, antagonist mode; series mostly up to 46.1 µM
In short: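 Antagonist mode with rat M1 receptor transfected into CHO cells. Compound is added first for 10 min, carbachol at its EC80 follows for 30 min, and lysis reagents then allow TR-FRET detection of accumulated IP1.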

| SMILES | Potency |
| --- | --- |
| O=c1[nH]c2cc([N+](=O)[O-])c([N+](=O)[O-])cc2[nH]c1=O | inactive |
| N.N.O=C(O)C1(C(=O)O)CCC1.[Pt] | inactive |
| Cc1ccc(O)c(N=Nc2ccccc2)n1 | inactive |
| O=C(Nc1ccccc1)c1cc([N+](=O)[O-])ccc1Cl | inactive |
| COC(=O)c1c(C)[nH]c(C)c1C(=O)c1ccccc1Cc1ccccc1 | inactive |
| c1cnc2c(c1)ccc1cccnc12 | inactive |
| Cn1cc(C2=C(c3ccc(Cl)cc3Cl)C(=O)NC2=O)c2ccccc21 | inactive |

Biological target: Pyruvate kinase (Leishmania mexicana) (UniProt Q27686)
Experiment: qHTS Validation Assay for Inhibitors of Leishmania Mexicana Pyruvate Kinase (AID 945); note: potency is the fitted concentration of half-maximal effect
Conditions: purified L. mexicana pyruvate kinase, enzyme activity, E451W mutant enzyme; series mostly up to 57.5 µM
In short: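 The enzyme is a highly purified E451W mutant of LmPYK used at 0.2 nM. It converts 0.5 mM PEP and 0.1 mM ADP over 1 h at room temperature; product ATP is quantified by luciferase luminescence relative to DMSO controls.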

Chain of Pyruvate kinase (Leishmania mexicana) (Q27686 2-499 E452W): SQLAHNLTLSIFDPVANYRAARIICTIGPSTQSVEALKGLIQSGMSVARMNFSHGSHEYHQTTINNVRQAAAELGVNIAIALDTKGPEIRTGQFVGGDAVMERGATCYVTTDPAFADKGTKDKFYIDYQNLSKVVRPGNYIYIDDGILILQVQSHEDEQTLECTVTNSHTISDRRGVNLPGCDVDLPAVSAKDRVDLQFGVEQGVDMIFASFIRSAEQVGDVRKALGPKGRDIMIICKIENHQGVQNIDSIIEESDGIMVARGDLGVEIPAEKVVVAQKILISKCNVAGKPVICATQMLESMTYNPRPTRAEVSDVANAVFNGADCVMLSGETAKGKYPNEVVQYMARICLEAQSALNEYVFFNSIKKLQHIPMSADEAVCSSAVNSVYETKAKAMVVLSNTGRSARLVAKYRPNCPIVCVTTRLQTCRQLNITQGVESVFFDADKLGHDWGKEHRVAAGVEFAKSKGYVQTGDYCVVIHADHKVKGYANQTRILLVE

| SMILES | Potency |
| --- | --- |
| Oc1ccccc1O | inactive |
| O=c1[nH]c2cc([N+](=O)[O-])c([N+](=O)[O-])cc2[nH]c1=O | inactive |
| N.N.O=C(O)C1(C(=O)O)CCC1.[Pt] | inactive |
| Cc1ccc(O)c(N=Nc2ccccc2)n1 | 6.31 µM (active) |
| COC(=O)c1c(C)[nH]c(C)c1C(=O)c1ccccc1Cc1ccccc1 | inactive |
| c1cnc2c(c1)ccc1cccnc12 | inactive |
| O=C(O)c1cc(=O)c2c(Cl)cc(Cl)cc2[nH]1 | inactive |
| Cn1cc(C2=C(c3ccc(Cl)cc3Cl)C(=O)NC2=O)c2ccccc21 | inactive |
